The text below walks through data of PubChem BioAssay AID588342 (National Center for Advancing Translational Sciences (NCATS), 2011).

Hit rate of the full screen: of about 360,000 compounds, about 25,000 (6.9%) were called active. Not shown: some 9% with an inconclusive outcome. The sample holds actives, similar compounds and a random draw of the others, so the mix is not that of the screen. Values without a mark were called inactive. The call rests on the fitted dose curve; in most records, active means well fitted inhibition curve with a large enough effect; inconclusive means small, poorly fitted or top-dose-only effect; inactive means flat fitted curve, though single readings scatter.
Potency means the concentration at half of the fitted maximal effect.

Luciferin 4-monooxygenase (Photinus pyralis), sequence (P08659 whole entry, looked up): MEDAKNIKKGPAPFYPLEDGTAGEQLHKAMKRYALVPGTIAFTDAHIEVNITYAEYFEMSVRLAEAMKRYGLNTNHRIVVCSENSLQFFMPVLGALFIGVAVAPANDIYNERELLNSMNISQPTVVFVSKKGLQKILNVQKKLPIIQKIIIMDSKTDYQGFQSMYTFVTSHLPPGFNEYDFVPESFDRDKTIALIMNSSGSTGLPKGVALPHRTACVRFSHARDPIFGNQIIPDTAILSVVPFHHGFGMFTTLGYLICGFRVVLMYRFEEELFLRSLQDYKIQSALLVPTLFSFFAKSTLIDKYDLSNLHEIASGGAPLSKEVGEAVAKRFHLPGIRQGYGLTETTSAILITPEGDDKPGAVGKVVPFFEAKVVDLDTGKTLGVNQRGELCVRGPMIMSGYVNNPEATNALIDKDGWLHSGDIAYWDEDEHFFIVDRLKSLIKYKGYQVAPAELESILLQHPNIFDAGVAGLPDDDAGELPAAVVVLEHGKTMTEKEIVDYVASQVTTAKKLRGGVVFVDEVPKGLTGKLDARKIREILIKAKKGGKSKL

The experiment addresses Luciferin 4-monooxygenase (Photinus pyralis) (UniProt P08659). Briefly: qHTS profiling assay for firefly luciferase inhibitor/activator using purifed enzyme and Km concentrations of substrates (counterscreen for miR-21 project). Further: nearly all actives have a fitted effect of over 55% in size.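 On activity change, negative = inhibition: plate controls were vehicle for no effect and reference inhibitor for full effect.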 The note with it: purified FLuc, luminescence inhibition; series mostly up to 57.5 µM; activity change, negative = inhibition: at the top concentration. The essentials: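 Purified P. pyralis luciferase (10nM final) with 10uM D-luciferin and 10uM ATP (Km levels) in 50mM Tris acetate pH 7.5, 10mM Mg acetate, 0.01% Tween-20, 0.05% BSA; qHTS 6-point titration, ~60 µM downward; luminescence read.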
Background: Quantitative high-throughput screening tests each substance at several concentrations.
`Cc1ccc(C)c(-n2cc(CN3CCN(C(=O)c4ncn[nH]4)CC3)c(-c3ccccc3)n2)c1`: the “activity change, negative = inhibition” value is -4.47%. In the case of `O=C(Nc1ccc2c(c1)CCC2)c1ccc(Br)s1`, the Potency was 1.9 µM (active). Regarding `CC(NCC(=O)Nc1ccccc1C(=O)NC1CC1)c1ccccc1Cl` (configuration not stated), the “activity change, negative = inhibition” value is -1.23%. `CCOc1ccc(N(CC)S(=O)(=O)N2CCCC(C(=O)NCc3ccc(Cl)cc3)C2)cc1` (configuration not stated): the “activity change, negative = inhibition” value is -15.9%. On to `O=C(NCCS(=O)(=O)NCc1ccc(F)cc1)c1ccccc1`, for which the “activity change, negative = inhibition” value was 4.95%. In the case of `Cn1c(CCN2CCCC2)nc2cc(NS(=O)(=O)c3ccccc3)ccc21`, the “activity change, negative = inhibition” value is 0.966%. As for `CN(Cc1ccccc1)CC(O)COc1ccc(CNCc2cc3ccccc3s2)cc1` (configuration not stated), the “activity change, negative = inhibition” value is -0.152%. The same measure, in the same setting: the value for `Cc1cc(C)cc(NC(=O)C(OC(=O)c2ccc(O)cc2)c2ccccc2)c1` (configuration not stated) was -0.427%.

With `Cc1c(/C=N\NC(=O)c2cc3ccccc3o2)c2ccccc2n1C`, the Potency is 9.53 µM (active).

In the case of `COc1ccc(CSc2nnnn2-c2ccc(C(=O)O)cc2)cc1`, the “activity change, negative = inhibition” value was 0.195%. With `CNCC(O)CN1CCN(c2ccccc2OC)CC1` (configuration not stated), the “activity change, negative = inhibition” value was -0.912%. Still for that read-out and setting: the value for `CC(C)C(=O)Nc1nnc(Sc2ccc(N(C)C)cc2)s1` was 0.449%; that for `O=C(Nc1ccc(Br)cc1)c1ccc(Br)c(S(=O)(=O)NCc2ccccc2)c1` was -6.22%; that for `O=C(C1CCN(c2nnc(-n3cccc3)s2)CC1)N1CCc2ccccc2C1` was 1.79%. `Cc1nn(-c2ccccc2)c(C)c1/C=N/NC(=O)CSc1nc2ccccc2c(=O)n1-c1ccccc1`: the “activity change, negative = inhibition” value was 0.0642%. Turning to `CCOC(=O)CSc1nnc(NC(=O)c2cccc(S(=O)(=O)N3CCCCC3)c2)s1`, the “activity change, negative = inhibition” value is -2.28%.

On to `O=C(CSc1nc2c(c(=O)[nH]1)CN(Cc1ccc(F)cc1)CC2)Nc1ccccc1Cl`, for which the “activity change, negative = inhibition” value was -0.468%. Turning to `CC(=O)Nc1cc(C(=O)NCc2ccc(F)cc2)ccc1Sc1ccc(F)cc1`, the “activity change, negative = inhibition” value is 5.72%.

Turning to `COc1ccccc1CNC(=O)CS(=O)(=O)c1cccc2nsnc12`, the “activity change, negative = inhibition” value is 3.65%.

Regarding `Cc1ccc2cccc(NC(=O)c3cccc4ccccc34)c2n1`, the “activity change, negative = inhibition” value is -2.45%. Regarding `COc1ccc(CCN=C2SCC(=O)N2Cc2ccccc2)cc1OC`, the “activity change, negative = inhibition” value is 1.96%. For `CCc1ccccc1NC(=O)Cn1c(=O)n(-c2cccc(C)c2)c(=O)c2c1c1cc(OC)ccc1n2C`, the “activity change, negative = inhibition” value is -1.17%. On to `Cc1ccc(Nc2nc(-c3sc(NC(=O)c4ccccc4)nc3C)cs2)cc1`, for which the Potency is 12 µM (active). As for `c1ccc(-n2ncc3c(N4CCCC4)ncnc32)cc1`, the Potency was 4.26 µM (active). As for `Cc1ccc2c(c1)C(O)(CC(=O)c1cccnc1)C(=O)N2` (configuration not stated), the “activity change, negative = inhibition” value was 0.816%. Regarding `COc1cccc(NC(=O)CN2C(=O)c3ccccc3Sc3ncccc32)c1`, the “activity change, negative = inhibition” value was -3.31%. Still for that read-out and setting: the value for `COc1cc(OC)cc(-c2nnc(N(C)C(=O)c3ccncc3)s2)c1` was -0.199%.

As for `COc1ccc(S(=O)(=O)NCC(c2ccc(N(C)C)cc2)N2CCc3ccccc32)cc1OC` (configuration not stated), the “activity change, negative = inhibition” value is -2.31%. The same measure, in the same setting: the value for `CCCCCn1c(=O)[nH]c2cc(C(=O)NCCCN3CCCCC3C)ccc2c1=O` (configuration not stated) was 2.1%. `Cc1cccc(NC(=O)CSc2ncc(-c3ccccc3)[nH]2)c1C`: the Potency was 13.5 µM (active). `COc1ccc(C)cc1NC(=O)CCc1c(C)nn(-c2ccc(N3CCOCC3)nn2)c1C`: the “activity change, negative = inhibition” value was -14.2%. Take `Cc1cc(=O)n2[nH]c(-c3sccc3-n3c(C)ccc3C)cc2n1`: the “activity change, negative = inhibition” value was -15.7%. As for `C=CCn1cc(Cl)cc(C(=O)Nc2ccccc2)c1=O`, the Potency is 16.9 µM (active). Consider `COc1ccc(OCc2ccc(-c3nc4ccccc4c(=O)n3N)o2)cc1`, for which the Potency is 12 µM (active). Take `COc1ccc(CCN(Cc2cc3cccc(C)c3[nH]c2=O)C(=O)N2CCCC2)cc1OC`: the “activity change, negative = inhibition” value was 2.09%. In the case of `COc1cc(OC)cc(-c2nc3nc(C)c(CCC(=O)Nc4ccccc4)c(C)n3n2)c1`, the “activity change, negative = inhibition” value was 1.43%. `CCOC(=O)c1cnc2c(C)cc(C)cc2c1Nc1ccc(N2CCOCC2)cc1`: the “activity change, negative = inhibition” value is -12.7%. Regarding `Cc1c(/C=N/N2C(=O)C3C4C=CC(C4)C3C2=O)c2ccccc2n1C` (configuration not stated), the “activity change, negative = inhibition” value is 1.31%. As for `COc1ccc(C(=O)NCCSc2ccccc2C)cc1`, the Potency is 3.79 µM (active).

In the case of `N/C(=N\OC(=O)CC1CCCCC1)c1ccccc1`, the Potency is 2.13 µM (active). On to `O=C(CCN1C(=O)c2ccccc2C1=O)NCCCn1ccnc1`, for which the “activity change, negative = inhibition” value is 0.843%. Regarding `Cc1nnsc1C(=O)N/N=C/c1cccc(C(F)(F)F)c1`, the “activity change, negative = inhibition” value is -2.3%. Consider `CNc1nc(-c2ccccc2)cc(-c2ccccc2)n1`, for which the “activity change, negative = inhibition” value was -4.74%.

For the compound `Cc1ccc2c(c1)-c1c(cnn1CC(=O)Nc1ccccc1C#N)CO2`, the “activity change, negative = inhibition” value is -1.26%.

Consider `CCC(=O)Nc1ccc2c(c1)nc(CCN1CCN(c3ccccn3)CC1)n2C`, for which the “activity change, negative = inhibition” value was 0.231%.

For the compound `CCOC(=O)c1cc(OC(=O)c2ccccc2Cl)n(-c2ccccc2)n1`, the “activity change, negative = inhibition” value is -10.6%. Take `COc1ccc(CCNCc2c(-c3ccccc3)n(C)c3ccccc23)cc1`: the “activity change, negative = inhibition” value was -0.95%. On the same count and under the same terms, the value for `Cc1ccc2ncc(C(=O)Nc3ccc(OC(F)(F)F)cc3)c(=O)n2c1` was -5.88%. Consider `CC(=O)Nc1ccc2nc(SCCOc3cc(C)cc(C)c3)sc2c1`, for which the “activity change, negative = inhibition” value was -7.29%. Regarding `Cc1ccnc(-n2sc3ccccc3c2=O)n1`, the Potency is 9.53 µM (active).

Regarding `O=C(Nc1ccccc1)c1ccccc1NC(=O)C(F)(F)F`, the “activity change, negative = inhibition” value was 0.648%. In the case of `O=C(Nc1ccc(C(=O)OCc2cc(=O)n3nc(C4CC4)sc3n2)cc1)c1ccc(F)cc1`, the “activity change, negative = inhibition” value was -0.0489%. Take `COC(=O)c1ccc(Sc2ccc(F)cc2)c(N)c1`: the Potency was 21.3 µM (active). The same measure, in the same setting: the value for `O=[N+]([O-])c1cc(Br)c(O)c(/C=N/Nc2nc3ccccc3s2)c1` was 19 µM (active).

With `COc1ccc(NC(=O)CCCN2C(=O)C(c3ccccc3)Oc3cccnc32)cc1` (configuration not stated), the “activity change, negative = inhibition” value was -5.7%. Turning to `CCOC(=O)C1CCN(c2nc3c(S(=O)(=O)c4ccc(CC)cc4)nnn3c3ccc(Cl)cc23)CC1`, the “activity change, negative = inhibition” value was -1.37%. Same read-out and setting: the value for `CC(C)CC(NS(=O)(=O)c1ccc2c(c1)oc(=O)n2C)C(=O)NCc1ccccc1Cl` (configuration not stated) was -5.21%; that for `COc1ccc(NC(=S)NC2CCS(=O)(=O)C2)cc1` (configuration not stated) was 3.48%; that for `COc1ccccc1NC(=O)Cn1cnc2ccc(S(=O)(=O)N3CCC(C)CC3)cc2c1=O` was -1.78%.

Consider `CSCCC(C(=O)NC1=NCCS1)N1C(=O)c2ccccc2C1=O` (configuration not stated), for which the “activity change, negative = inhibition” value is 2.14%. `CCOC(=O)c1c(C)[nH]c(C(=O)NCCN2CCOCC2)c1C`: the “activity change, negative = inhibition” value was -1.59%. `Cc1cccc[n+]1CC(=O)c1ccccc1`: the “activity change, negative = inhibition” value was -0.244%. Regarding `Cc1cc(OCC(=O)N(C)c2c(N)n(Cc3ccccc3)c(=O)[nH]c2=O)c(C(C)C)cc1Cl`, the “activity change, negative = inhibition” value is 0.981%.

On to `CC(Oc1ccc(Cl)cc1)C(=O)OCC(=O)Nc1ncc(Cl)cc1Cl` (configuration not stated), for which the “activity change, negative = inhibition” value is 4.74%. Regarding `O=c1oc(-c2ccco2)nc2sc3c(c12)CCCCC3`, the Potency was 0.675 µM (active). With `CN(C)/C=C1\C=C(c2ccccc2)OC1=O`, the “activity change, negative = inhibition” value is -15%. `CC(C)c1ccc(OCC(O)CN2CCN(c3ccccn3)CC2)cc1` (configuration not stated): the “activity change, negative = inhibition” value was 2.2%.
